This is an account of results in PubChem BioAssay.

Records with an inconclusive call do not appear. Active and inactive are the calls of the source.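 Rule for the calls, unless noted: active = viability at or under a set limit in both replicates, limit being median viability minus 3 SD (cut at about 48% in these data, passing the limit was not always enough); inconclusive = at or under the limit in just one replicate; inactive = at or above the limit in both replicates.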

Test [1] in a line: Her2 expression decrease, cell viability multiplex – SKBR3 breast tumor cells, AlphaScreen, ATP viability, primary screen (AID 461;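 active = Her2 level under about 52% in both replicate screens, with viability over 70% of control, limit read from the data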;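 for Her2 level: lower value means less Her2 protein in the cells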;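 for viability: percent of carrier control wells set as 100% viability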). Particulars: SKBR3 Her2 protein level, 18-24 h, measured here: SKBR3 viability, ATP luminescence, at 10 µM.
The target in test [2] is Receptor tyrosine-protein kinase erbB-2 (Homo sapiens) (UniProt P04626). Described as above. The following applies: 18-24 h, at 10 µM, stronger effect = lower value.
Test [3] in a line: reduced viability of SK-BR-3 breast cancer cells – cell-based, 24 h, human, pilot screen (AID 572;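 active = viability at or below 10% of carrier control in both of two separate runs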;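 note: compound exposure lasted between 18 and 24 h rather than exactly 24 h; 100% = carrier-treated control wells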). Particulars: SK-BR-3 viability, CellTiter-Glo luminescence, at 10 µM, stronger effect = lower value. Background: Cellular ATP, detected with luciferase, serves as a proxy for viable cell number.
Test [4] can be described thus: HUVEC growth inhibition – cell-based, human, primary screen (AID 575;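 active = viability at or below 30% in both replicate assays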;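 note: 100% = median of untreated cell wells with 0.1% DMSO on each plate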). Particulars: HUVEC proliferation, CellTiter-Glo luminescence, 72 h; at 10 µM; stronger effect = lower value.
A short description of test [5]: H69AR cell proliferation blockers – human, duplicate replicates, primary screen (AID 580).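 Note: 100% = mean luminescence of untreated wells and 0% = no signal.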 The following applies: H69AR lung tumor cells viability, ATP luminescence, 72 h; at 10 µM; stronger effect = lower value.
Test [6] can be described thus: MRP1 drug-resistance reversers in H69AR cells – cell-based, doxorubicin co-treatment, pilot screen (AID 601;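 active = viability loss from added drug above about 55%, and viability with drug at most 40%, in both replicates, limit read from the data, passing the limit was not always enough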). Particulars: CellTiter-Glo, 72 h, at 10 µM; for differential viability (reversal): stronger effect = higher value.
Test [7] in a line: yeast transport mutant growth inhibition pilot in 384-well plates, post-Golgi transport modulator project (AID 636; in the data active = inhibition above about 31%). The following applies: absorbance 615 nm, about 18 h, stronger effect = higher value.
Test [8] in a line: growth suppression of yeast trafficking mutant, preliminary HTS, modulators of trafficking downstream of Golgi apparatus project, 1536-format plate, OD 615 nm (AID 637; in the data active = inhibition above about 30%). The following applies: yeast transport mutant growth, absorbance 615 nm, 18 h; stronger effect = higher value.
Test [9] is described as follows: S. cerevisiae growth inhibition in permissive medium (OD615), pilot counter-assay for S. cerevisiae lifespan shortening project, permissive growth control (AID 705;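 active = growth inhibition above 25% in both replicates, a cutoff set 3 SD above the mean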). Particulars: OD615, 24 h, at 10 µM, stronger effect = higher value.
The nature of test [10]: S. cerevisiae growth inhibition in restrictive medium, OD615, pilot screen, restrictive growth control, yeast lifespan reduction project (AID 706;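 active = growth inhibition above a set limit, 3 SD over mean compound inhibition, in both replicates, cut at about 43% in these data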;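 note: modified DeaD lifespan yeast strain shifted to restrictive glucose medium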). The following applies: OD615, 48 h, at 10 µM, stronger effect = higher value.
A short description of test [11]: doxorubicin toxicity protection in MRP-1 cells – H69AR cells, CellTiter-Glo, duplicate, MRP-1 activator project, pilot screen (AID 807;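 active = viability increase at or above a cutoff of the median across tested compounds plus 3 SD, cut at about 8.5% in these data, passing the limit was not always enough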;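 note: compound pretreatment 18-22 h then 72 h combined with doxorubicin; 0% = doxorubicin alone and 100% = vehicle without doxorubicin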). Particulars: H69AR viability with doxorubicin, CellTiter-Glo luminescence; at 10 µM; stronger effect = higher value.
Test [12] can be described thus: viability of HCT116 without oncogenic beta-catenin – human colon tumor cells, pilot screen (AID 823;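 active = cell viability at or below a set limit in both duplicate runs, the limit being the all-compound median minus 4 SD, cut at about 23% in these data, passing the limit was not always enough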;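 note: 0% = wells killed by 20 µM Hyamine and 100% = untreated DMSO cell wells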). The following applies: HCT116 beta-catenin knockout viability, CellTiter-Glo, 60 h; at 10 µM; stronger effect = lower value.
Test [13] in a line: viability of PTEN-null HCT116 cells – cell-based, HCT116 clonal line, CellTiter-Glo, pilot screen (AID 824;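 active = viability at or below 27.92% in each of two runs, the all-compound median minus 4 SD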;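 note: 0% = 20 µM Hyamine control and 100% = vehicle cell control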). Particulars: HCT116 PTEN-deleted viability, 60 h, at 10 µM, stronger effect = lower value.
A short description of test [14]: RAM pathway blockade in budding yeast – dse1pr::URA3 reporter, 5-FOA selection, pilot screen (AID 869;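 active = inhibition over a set limit, the all-compound mean plus 3 SD, in both replicate runs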;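 note: 0% = DMSO wells with no growth and 100% = 10 µM 1-NA-PP1 with full growth; RAM network block rescues cells from 5-FOA so hits raise OD615 growth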). The following applies: S. cerevisiae dse1pr::URA3 5-FOA growth, OD615, 2 d; at 10 µM; stronger effect = higher value; strain carries analog-sensitive mutant Cbk1 kinase.
Test [15] is described as follows: RAM signaling pathway blockade in yeast – S. cerevisiae, Pdr1DBD-CYC8 efflux-inhibited sensitized strain, primary screen (AID 1298;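 active = RAM network inhibition above 8.4% in each of two replicates, 3 SD over the compound average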;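 note: 0% = DMSO untreated cells without growth and 100% = 10 µM 1-NA-PP1 full growth; higher means more yeast growth rescued from 5-FOA killing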). Particulars: S. cerevisiae cbk1-as DSE1-URA3 strain, 5-FOA growth OD615, 2 d; at 50 µM; stronger effect = higher value.
The mark [16] stands for this setting: H69AR cells + 2 uM doxorubicin, measured here: viability with 2 uM doxorubicin, stronger effect = lower value.
[17] abbreviates: H69AR cells, compound alone cytotoxicity.

Chain of Receptor tyrosine-protein kinase erbB-2 (Homo sapiens) (P04626 whole entry, looked up): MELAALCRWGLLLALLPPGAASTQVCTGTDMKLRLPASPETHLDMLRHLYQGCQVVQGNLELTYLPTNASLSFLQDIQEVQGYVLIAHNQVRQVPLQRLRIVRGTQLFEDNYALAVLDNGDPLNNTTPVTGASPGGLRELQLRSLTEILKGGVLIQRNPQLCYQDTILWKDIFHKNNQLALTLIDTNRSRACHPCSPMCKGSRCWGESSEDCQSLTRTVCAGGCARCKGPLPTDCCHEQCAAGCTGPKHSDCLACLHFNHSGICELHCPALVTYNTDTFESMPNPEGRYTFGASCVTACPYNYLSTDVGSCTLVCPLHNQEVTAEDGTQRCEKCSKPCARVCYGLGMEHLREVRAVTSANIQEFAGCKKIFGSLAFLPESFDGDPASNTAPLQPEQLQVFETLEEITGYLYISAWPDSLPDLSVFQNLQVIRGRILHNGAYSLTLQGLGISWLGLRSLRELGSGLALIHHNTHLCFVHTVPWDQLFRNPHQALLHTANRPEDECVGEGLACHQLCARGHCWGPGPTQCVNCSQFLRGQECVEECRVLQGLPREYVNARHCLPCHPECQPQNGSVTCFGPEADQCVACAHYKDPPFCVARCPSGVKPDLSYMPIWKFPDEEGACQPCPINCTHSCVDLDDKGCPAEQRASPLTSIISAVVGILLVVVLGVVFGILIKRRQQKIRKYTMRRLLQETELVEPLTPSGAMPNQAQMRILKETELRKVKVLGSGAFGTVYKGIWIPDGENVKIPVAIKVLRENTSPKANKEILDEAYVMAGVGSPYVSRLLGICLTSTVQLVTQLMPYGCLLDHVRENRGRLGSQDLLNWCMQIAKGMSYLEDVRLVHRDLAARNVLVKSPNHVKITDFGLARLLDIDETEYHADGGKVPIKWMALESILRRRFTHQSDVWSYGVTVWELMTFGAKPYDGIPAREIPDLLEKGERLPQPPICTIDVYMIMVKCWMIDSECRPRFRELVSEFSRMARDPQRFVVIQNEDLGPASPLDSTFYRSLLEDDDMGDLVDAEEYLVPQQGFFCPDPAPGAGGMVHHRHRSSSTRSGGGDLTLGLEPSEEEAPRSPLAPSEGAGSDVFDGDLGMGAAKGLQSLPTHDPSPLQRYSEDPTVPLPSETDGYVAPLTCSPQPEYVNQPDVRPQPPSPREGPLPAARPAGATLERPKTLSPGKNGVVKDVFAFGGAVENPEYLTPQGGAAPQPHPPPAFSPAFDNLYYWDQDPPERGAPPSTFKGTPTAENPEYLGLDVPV

As to `Cc1cccc(C2CC(c3ccc(Cl)cc3)Nc3nc(N)nn32)c1` (stereo not given), the viability – broadly, a read-out of living cells in per cent, often relative to untreated cells – in [1] was 91%; in test [3], 91% (inactive); in test [4], 103% (inactive); in test [5] it was 96.6% (inactive); in test [6] (setting [16]), 107%; in test [6] (setting [17]), 96.6%. For the same compound, the viability is 82.1% (inactive) in test [12] and 74.9% (inactive) in test [13]. Moreover, the Her2 level in [2] is 113% (inactive). For the same compound, in test [6] (H69AR cells + 2 uM doxorubicin), the differential viability (reversal) was -10.4% (inactive). In addition, the inhibition (commonly the change of the read-out against control, counted positive when it falls) in test [7] is 0.4% (inactive); in test [8], -5.25% (inactive); in test [14], 0.01% (inactive). The results for the growth inhibition in [9] and in test [10] were 0.43% (inactive) and 23.9% (inactive), respectively. In test [11], the viability increase was 4.33% (inactive). The RAM network inhibition in [15] is 3.62% (inactive).

As for `Cc1ccc(N=Cc2ccc(O)cc2O)cc1F`, the viability in test [1] is 112%; in test [3], 112% (inactive); in test [4], 69.3% (inactive); in [5], 81.9% (inactive); in test [6] (setting [16]), 73.1%; in test [6] (setting [17]), 81.9%. In addition, the viability is 76% (inactive) in [12] and 77.8% (inactive) in test [13]. Further, in test [2], the Her2 level is 80% (inactive). Moreover, the differential viability (reversal) in test [6] (H69AR cells + 2 uM doxorubicin) is 8.83% (inactive). In addition, the inhibition in [7] was -2.34% (inactive); in [8] it was 6.39% (inactive); in [14], 0.995% (inactive). Also, the values for the growth inhibition in [9] and in test [10] were -10.6% (inactive) and -25.5% (inactive), respectively. For the same compound, the viability increase in test [11] was -4.99% (inactive). Further, in test [15], the RAM network inhibition is 0.31% (inactive).

In the case of `CC(=O)Nc1cccc(NC(=O)c2ccco2)c1`, the viability in test [1] was 94%; in [3], 94% (inactive); in [4], 108% (inactive); in test [5], 91.5% (inactive); in test [6] (setting [16]), 91.6%; in test [6] (setting [17]) it was 91.5%. Besides, the figures for the viability in test [12] and in test [13] were 99.6% (inactive) and 98.1% (inactive), respectively. In addition, in [2], the Her2 level is 94% (inactive). Moreover, in test [6] (H69AR cells + 2 uM doxorubicin), the differential viability (reversal) is -0.085% (inactive). The results for the inhibition in [7], in test [8] and in test [14] were -2.21% (inactive), -11.7% (inactive) and 1.83% (inactive), respectively. The growth inhibition was -5.76% (inactive) in [9] and -3.89% (inactive) in [10]. Besides, the viability increase in test [11] is -4.18% (inactive). Also, the RAM network inhibition in test [15] was 0.76% (inactive).

Consider `CC1(C(=O)NC2CCCCC2)CCC(=O)N1Cc1cccs1` (stereo not given), for which the viability is 83% in test [1]; 83% (inactive) in [3]; 102% (inactive) in [4]; 85.3% (inactive) in test [5]; 90.5% in test [6] (setting [16]); 85.3% in [6] (setting [17]). Further, the results for the viability in [12] and in test [13] were 102% (inactive) and 93.7% (inactive), respectively. Also, the Her2 level in test [2] is 114% (inactive). The differential viability (reversal) in test [6] (H69AR cells + 2 uM doxorubicin) is -5.18% (inactive). In addition, the results for the inhibition in test [7], in [8] and in test [14] were 2.31% (inactive), 8.83% (inactive) and 3.65% (inactive), respectively. Further, the growth inhibition in test [9] was -4.46% (inactive); in test [10], -15.9% (inactive). Also, the viability increase in test [11] is -0.4% (inactive). For the same compound, in [15], the RAM network inhibition is 1.09% (inactive).

As for `CC(C)Sc1nc2c(c(=O)n1-c1ccc(F)cc1)SCC2`, the viability in test [1] is 114%; in test [3], 114% (inactive); in test [4], 87.6% (inactive); in test [5], 88.5% (inactive); in [6] (setting [16]) it was 81.1%; in test [6] (setting [17]), 88.5%. Besides, the viability is 84.6% (inactive) in [12] and 87.1% (inactive) in test [13]. The Her2 level in [2] is 124% (inactive). Moreover, in test [6] (H69AR cells + 2 uM doxorubicin), the differential viability (reversal) is 7.33% (inactive). Moreover, the inhibition in [7] is -4.27% (inactive); in test [8], -4.35% (inactive); in test [14], 0.61% (inactive). Further, the growth inhibition in test [9] is -4.45% (inactive); in [10] it was -19.7% (inactive). Moreover, the viability increase in test [11] is -2.6% (inactive). In addition, the RAM network inhibition in test [15] is 7.83% (inactive).
